Data reported in ChEMBL document CHEMBL3988442, “University of Dundee, Small-Polar-MMV Screening Library” (2021).
About 13,000 (27%) of roughly 48,000 compounds showed an effect of 50% or more. The list shows a part of the results.

Tested on: Wolbachia pipientis
Assay: Anti-Wolbachia Cell-Based Screen
Type: functional
Parameters: scale not given: in the data most compounds retested in dose-response had high values
Settings: 5 µM

| SMILES | Percent Effect [%] |
| --- | --- |
| CN(Cc1cnn(C)c1)S(=O)(=O)N1CCCC1c1ccco1 (configuration not stated) | -4.037 |
| CC(C)NC(=O)CCNC(=O)c1cc(Br)cn1C(C)C | 8.916 |
| CC(C)[C@]1(O)CN(C(=O)CNC(N)=O)C[C@H]1C | 90.92 |
| COc1cccc(N2CCC(N3C[C@@H](NC(C)=O)[C@H](C(C)C)C3)CC2)c1 | 4.736 |
| CCN(CC)C(=O)c1ccc(Cl)c(NC(=O)c2cc[nH]n2)c1 | 48.61 |
| COc1cc(C(N)=O)c(N(C)S(C)(=O)=O)cc1OC | -14.68 |
| NCC1CCCCN1Cc1cc(O)c2cccc(F)c2n1 (configuration not stated) | -47.52 |
| Cn1ncc2c(NCC3CCS(=O)(=O)C3)nc(-c3ccncc3)nc21 (configuration not stated) | 10.96 |
| CC(Cn1cncn1)NCc1nncn1C1CCCCC1 (configuration not stated) | -14 |
| CCCN1CCN(Cc2cc(Cl)cc(Cl)c2)[C@H]2CS(=O)(=O)C[C@H]21 | 3.846 |
| Cl.O=C(O)CC1CN(Cc2ccccc2)CCO1 (configuration not stated) | -7.682 |
| COC[C@H]1CN(CC2CC2)C(=O)[C@@H]2CCN(Cc3ccoc3)CC[C@H]12.O=C(O)C(F)(F)F | -27.64 |
| Cc1ccc(Cc2cnc(C3CCNCC3)cn2)cc1.Cl | 94.42 |
| CC(c1ccco1)N(C(=O)NCc1ccon1)C1CC1 (configuration not stated) | 5.216 |
| CNC(=O)C1CCN(C(=O)c2ccn(-c3ccc(F)cc3)n2)CC1 | -2.487 |
| Cc1cc(C)n(CC2CCCN2CCc2ccncc2)n1 (configuration not stated) | -8.858 |
| Cc1ccc(-c2cc(N)c(=O)n(C(C)C(=O)NC(C)C)n2)o1 (configuration not stated) | 115.3 |
| O=C(NCCc1ccccn1)[C@@H]1CC[C@@H]2[C@@H](CCN2Cc2ccoc2)O1.O=C(O)C(F)(F)F.O=C(O)C(F)(F)F | 100.1 |
| CC(NC1(CNC(=O)OC(C)(C)C)CCOCC1)c1ccccc1 (configuration not stated) | 3.949 |
| CC(C)COC1CC2(CCN(Cc3nccn3C)CC2)C1.O=C(O)C(F)(F)F | -0.08907 |
| Cc1cc(CNc2cc(-c3ccoc3C)nn2CCO)c(C)o1 | -24.32 |
| CCc1nc(C(=O)NCc2ccc(N3CCNC(=O)C3)c(F)c2)c[nH]1 | -14.99 |
| c1csc(CCNC2CCc3ncnn3C2)c1 (configuration not stated) | -10.08 |

| SMILES | Percent Effect [%] |
| --- | --- |
| CCCSCC(=O)N1CCC2(CC1)CC(c1ccccc1)CN(C)C2 (configuration not stated) | -4.07 |
| CC(C)OCc1nn(CC2CC2)c2c1CN(Cc1ccco1)CC2.O=C(O)C(F)(F)F | 3.908 |
| Cn1cc(S(=O)(=O)N2CCCC2CC(=O)c2cccs2)cn1 (configuration not stated) | -23.33 |
| O=C(CCOc1ccccc1F)N1CCCCC1Cn1cccn1 (configuration not stated) | 114.4 |
| O=C(CCc1ccsc1)NS(=O)(=O)Cc1ccon1 | -50.57 |
| O=C(O)C(F)(F)F.O=C(O)C(F)(F)F.c1ccc(CN2CCC3(CC2)CN(c2ccccn2)CCO3)nc1 | 2.249 |
| Cc1sc2nc(CCN)nc(N3CC(N4CCCCC4)C3)c2c1C | 3.569 |
| FC(F)(F)c1ccnc(N2CCCN(Cc3ccccn3)CC2)n1 | 100.8 |
| Cc1cc(C(=O)N2CCCC3(CNC(=O)O3)C2)c2c(C)nn(C)c2n1 (configuration not stated) | 2.308 |
| CC(C)N(C)[C@@H]1CCN(S(C)(=O)=O)[C@H]1Cc1ccccc1 | 103.5 |
| Cc1cc(C)nc(NC2CC(=O)N(C(C)(C)C)C2)n1 (configuration not stated) | -13.08 |
| CN(C)CCOCC1CN(Cc2ccc(F)cc2)Cc2nnn(C)c21.O=C(O)C(F)(F)F.O=C(O)C(F)(F)F (configuration not stated) | 94.54 |
| CCN(C)C[C@@H]1CN(C(=O)c2cc(C(F)(F)F)n[nH]2)C[C@@H]1CO | 95.2 |
| Cc1nc2oc(C(=O)N3CCOCC3)c(N)c2c2c1CCCC2 | 117.9 |
| CN(C)C(=O)Cc1nc(CN2CCCCC2Cn2cncn2)cs1 (configuration not stated) | -10.91 |
| CCOc1ccc(CN2CC[C@](C)(O)C(C)(C)C2)cn1 | -8.073 |
| NC(=O)CNC(=O)c1cc(Cn2cnc3ccccc32)[nH]n1 | -4.781 |
| CN(C)CCN1CCOCC2(CCCN(C(=O)c3ccccn3)C2)C1.O=C(O)C(F)(F)F.O=C(O)C(F)(F)F (configuration not stated) | -9.412 |
| NC(=O)Cn1ccnc1C1CCCN(Cc2cccc(Cl)c2F)C1 (configuration not stated) | -13.72 |
| COc1cccc(CNC[C@H]2COCc3nc4cccnc4n32)n1 | -3.627 |
| Cc1cc(C)c2nc(CN[C@H]3CCCNC3)cc(O)c2c1 | 1.45 |
| Clc1ccc(-c2cnc(CNC3CCc4ncnn4C3)o2)cc1 (configuration not stated) | -3.633 |
| COc1ccc(S(=O)(=O)Nc2cccnc2-n2cncn2)cc1C | -1.49 |

| SMILES | Percent Effect [%] |
| --- | --- |
| CN(C)CCNC(=O)CC1CCN(c2cccnn2)CC1 | 87.97 |
| COc1ccc(SC(C)C(=O)N2CCC(C(=O)N3CCCC3)CC2)cc1 (configuration not stated) | -0.009577 |
| COCC1CN(C(=O)Cc2ccc(F)cc2)Cc2ccnn2C1 (configuration not stated) | 27.63 |
| O=C(N1CCCC1)N1CC[C@H]2OCC[C@@]2(COc2ncccc2F)C1.O=C(O)C(F)(F)F | -10.69 |
| O=C(O)CCc1cc2n(n1)CCN(Cc1ccc3[nH]ccc3c1)C2 | -14.18 |
| O=C(CCN1CCCC1c1cccs1)N1CCc2sccc2C1 (configuration not stated) | 2.808 |
| COc1ccc(F)cc1CN1CCCC(c2cc(C(N)=O)[nH]n2)C1 (configuration not stated) | -1.722 |
| CCS(=O)(=O)CC(=O)Nc1cc(-c2cccc(F)c2F)n[nH]1 | 100.6 |
| CC(C)C(=O)N1CC[C@@H]2CN(Cc3ccncc3)S(=O)(=O)[C@@H]2CC1 | -1.309 |
| CCn1cc(CNc2ccc(N(C)CCOC)cn2)cn1 | 3.344 |
| Cc1cnn(C2CCCN(C(=O)c3ccc(N4CCCC4)nc3)C2)c1 (configuration not stated) | 85.57 |
| Cc1ccccc1N1CC(C)N(C(=O)CCn2cccn2)CC1=O (configuration not stated) | 17.53 |
| CCOCC(=O)N1C[C@@H](O)[C@H](NC(C)=O)C1 | 181 |
| CC1CCc2nc(O)c(C(=O)NCCCN3CCN(C)CC3)cc2C1 (configuration not stated) | -5.002 |
| CC1CCC(NCCCN2CCOCC2)CC1 (configuration not stated) | -18.43 |
| CCn1ccnc1C1CCN(Cc2cccc(C)n2)CC1 | -3.832 |
| CN(C)CCNC(=O)C1Cc2nc(-c3ccccc3)sc2N1CC1CC1.O=C(O)C(F)(F)F (configuration not stated) | 101.2 |
| CC(C)N(C)Cc1nnc2n1CCCN(c1ncccn1)C2.O=C(O)C(F)(F)F | 99.37 |
| COC(C)(C)CC(C)NC(=O)NC1CCN(Cc2ccccn2)CC1 (configuration not stated) | 2.912 |
| COCCc1noc(C2CCN(C(=O)Nc3cccs3)CC2)n1 | -7.09 |
| CCc1nc(-c2noc3ccc(C(=O)N(C)CCOC)cc23)co1 | 2.681 |
